Experimental data as given in PubChem BioAssay AID624414 (National Center for Advancing Translational Sciences (NCATS), 2012).
Screen size: about 410,000 compounds; about 480 (0.12%) were called active. The full list was thinned out, with actives kept by preference. Values without a mark were called inactive. No stated cut-off is given here; in the data, active means activation above about 50%; inconclusive means mostly about 30% to 49%; inactive means weaker than that.

Biological target: Mucolipin-1 (Homo sapiens) (UniProt Q9GZU1)
Assay: qHTS for Agonists of the Human Mucolipin Transient Receptor Potential 1 (TRPML1); further: 0% is about no effect
Conditions: TRPML1-expressing cells, Ca2+ dye fluorescence, FDSS; active compounds read high
Excerpt: Mutations of human Mucolipin transient receptor potential 1 (TRPML1) cause type IV mucolipidosis (ML4), a devastating neurodegenerative disease in young children. […] Currently, there is no treatment for ML4. […] Under physiological conditions, TRPMLs regulate membrane trafficking by transducing information about PI(3,5)P2 levels into changes in juxtaorganellar Ca2+, thereby triggering membrane fusion/fission events in the late endocytic pathways (endolysosomal trafficking). In addition, TRPML1 mediates release of Fe2+ from late endosomes and lysosomes, which is essential for cellular iron metabolism. Thus, impaired ion (Ca2+ and Fe2+) homeostasis underlies lysosomal dysfunction and ML4 phenotypes. In ML4 cells, the problem is twofold. First, defective Ca2+-dependent membrane trafficking due to TRPML1-deficiency causes accumulation of lipids and other bio-materials in the lysosome. The second strike comes from the lysosomal iron overload (due to impairment of TRPML1's Fe2+ conductivity), which converts the accumulated materials into the nondegradable (resistant to lysosomal degradation) lipofuscin (also called aging pigment) in the lysosome. Lipofuscin accumulation dramatically compromises the functions of lysosomes.
Niemann-Pick type C (NPC) disease is another lysosome storage disease (LSD) with severe neurodegeneration during the childhood. Currently, there is no cure for NPC. […] Thus, TRPML1 is likely to be an essential regulator of lysosome ion homeostasis. We specifically hypothesize that stimulating TRPML1's Fe2+/Ca2+ channel activity in the lysosome using synthetic agonists can alleviate neurodegeneration associated with ML4 or NPC.
To this end, a high throughput screen was developed in a miniaturized format to screen against the Molecular Libraries Small Molecule Repository (MLSMR) to find small molecules that act either as inhibitors or agonist against the TRPML1 channel.
NIH Chemical Genomics Center [NCGC]
NIH Molecular Libraries Probe Centers Network [MLPCN]
Assay Submitter (PI): Haoxing Xu, University of Michigan Ann Arbor
TRPML1-DL cells are dissociated from flasks, counted and, brought up to a density of 500,000 cells per mL of media containing a 1X Tet inducer. Using a Multidrop Combi, 3uL of this cell solution is dispensed to each well of a 1536 TC treated, black, clear bottom hi base plate for a final cell density of 1,500 cells per well. The assay plates are incubated overnight (approximately 16 hours) at 37 degrees C and 5% CO2. Using a Multidrop Combi, 2uL of ABD Ca8 no wash dye plus quencher is added to each well. The assay plates incubate at room temperature in the dark for 45-90 minutes. The assay plate is read on the FDSS using the following protocol: 10 second baseline read, 23nL of compounds and controls are added using 1536 pintool, agonist read for 110 seconds, 1 uL EC80 addition (4uM final 54-4 diluted in media), antagonist read for 110 seconds.

Mucolipin-1 (Homo sapiens), sequence (Q9GZU1 whole entry, looked up): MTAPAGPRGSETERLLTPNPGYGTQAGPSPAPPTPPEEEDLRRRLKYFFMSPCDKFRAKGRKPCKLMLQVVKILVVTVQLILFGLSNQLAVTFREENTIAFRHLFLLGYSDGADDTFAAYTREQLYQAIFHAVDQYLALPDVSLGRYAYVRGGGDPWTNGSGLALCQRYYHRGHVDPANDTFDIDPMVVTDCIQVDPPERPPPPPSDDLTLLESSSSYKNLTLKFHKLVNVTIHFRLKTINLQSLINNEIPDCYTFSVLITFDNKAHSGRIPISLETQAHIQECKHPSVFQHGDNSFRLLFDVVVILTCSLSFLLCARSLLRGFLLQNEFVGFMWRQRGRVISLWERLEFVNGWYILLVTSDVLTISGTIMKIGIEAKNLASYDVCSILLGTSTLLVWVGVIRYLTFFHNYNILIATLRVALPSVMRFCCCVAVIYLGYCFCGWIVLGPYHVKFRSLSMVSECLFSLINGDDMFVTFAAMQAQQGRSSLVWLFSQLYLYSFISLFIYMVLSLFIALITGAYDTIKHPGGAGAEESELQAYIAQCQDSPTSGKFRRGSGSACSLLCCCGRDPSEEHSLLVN

**Q.** For `COc1cc2nc(N3CCCN(C)CC3)nc(NC(C)C)c2cc1OC`, which activation is on record?
**A.** -0.755%

**Q.** How did the activation turn out when `SCc1nc2ccc(Cl)cc2[nH]1` was run?
**A.** -0.507%

**Q.** Which activation does the source give for `CCCCOc1ccc(C(=O)NO)cc1` here?
**A.** -0.809%

**Q.** For `OCC(O)C(O)C(O)C(O)C=Nc1ccc(/C=C/c2ccnc3ccccc23)cc1` (centres undefined), which activation is on record?
**A.** 6.02%

**Q.** For `O=C1CC(c2ccccc2)CC2=C1C(c1ccco1)n1nc(C(F)(F)F)nc1N2` (centres undefined), which activation is on record?
**A.** -1.28%

**Q.** `O=C(Nc1ccccc1C(F)(F)F)c1nc(S(=O)(=O)Cc2ccccc2F)ncc1Cl` was tested. Which activation did it give?
**A.** 0.0634%

**Q.** How did the activation turn out when `O=C(Nc1ccc2nc(SCC(=O)N3CCCc4ccccc43)sc2c1)c1ccc(Cl)cc1` was run?
**A.** 1.16%

**Q.** How did the activation turn out when `OC(Cc1ccc2ccccc2n1)c1ccc(Cl)c(Cl)c1` (centres undefined) was run?
**A.** 0.0951%

**Q.** How did the activation turn out when `CC(C)(C(=O)NO)c1ccccc1` was run?
**A.** -0.108%

**Q.** How did the activation turn out when `COc1ccc(Cn2c(=O)n(-c3ccccc3C)c(=O)c3c4c(sc32)CN(C(C)=O)CC4)cc1` was run?
**A.** -0.696%

**Q.** For `CCN(CC)c1ccc(/C=C/c2c(C)cnc3ccc(C)cc23)cc1`, which activation is on record?
**A.** 11.4%

**Q.** `CCOc1ccccc1N(CC)C(=O)c1cc2ccc3cccnc3c2[nH]1` was tested. Which activation did it give?
**A.** 1.16%

**Q.** Which activation does the source give for `Cc1nn(CC(=O)O)c(=O)c2cc3cc(F)ccc3n12` here?
**A.** -0.613%

**Q.** For `Cc1cccc(-n2c(=O)c3c(c4cc(C)ccc4n3C)n(CC(=O)Nc3ccccc3Cl)c2=O)c1`, which activation is on record?
**A.** 1.58%

**Q.** How did the activation turn out when `C/C(=N\NC(N)=S)c1ccncc1` was run?
**A.** 0%

**Q.** How did the activation turn out when `O=C(c1ccc2c(c1)N(Cc1ccccc1F)C(=O)c1ccccc1S2(=O)=O)N1CCOCC1` was run?
**A.** -0.566%

**Q.** For `CCc1ccc(C2CC(=O)c3c([nH]c(C(=O)OCc4ccc(C)cc4)c3C)C2)cc1` (centres undefined), which activation is on record?
**A.** 1.69%

**Q.** How did the activation turn out when `Oc1ccccc1CN1CCN(C(c2ccccc2)c2ccccc2)CC1` was run?
**A.** 84.3% (active)

**Q.** Which activation does the source give for `COc1ccccc1N1CCN(c2ncnc3onc(-c4ccc(F)cc4)c23)CC1` here?
**A.** 0.772%

**Q.** How did the activation turn out when `O=C(NC1CC(=O)N(c2ccc(F)cc2)C1)c1cccs1` (centres undefined) was run?
**A.** -0.226%

**Q.** For `CCN(CC)CCCC(C)Nc1ccnc2cc(Cl)ccc12` (centres undefined), which activation is on record?
**A.** 0.571%

**Q.** `Cn1nnnc1SCC(=O)N1CCN(C(c2ccccc2)c2ccccc2)CC1` was tested. Which activation did it give?
**A.** 2%

**Q.** For `CC(C)c1ccc(NC(=O)Cn2nnc(C(=O)NCCc3ccccc3)c2N)cc1`, which activation is on record?
**A.** 1.91%

**Q.** For `S=c1[nH]c(=S)c2n[nH]nc2[nH]1`, which activation is on record?
**A.** 0%

**Q.** With `O=C1CCC[C@@H]2C[C@@]3(C[C@@H]4CCN1[C@H]24)Nc1ccccc1NC3=NCc1ccccc1` as the compound, how does the activation read?
**A.** 0.0295%

**Q.** `COc1ccc(CN(Cc2ccccc2)C(=O)c2ccc(O)cc2)cc1COc1ccc(NC(C)=O)cc1` was tested. Which activation did it give?
**A.** 1.13%

**Q.** How did the activation turn out when `Nc1ccccc1N` was run?
**A.** -0.412%

**Q.** `Cc1csc[n+]1CCC1CCCCC1` was tested. Which activation did it give?
**A.** 0.413%

**Q.** Which activation does the source give for `CCOC(=O)c1ccc(NC(=O)CC2C(=O)N(c3ccccc3)C(=O)N2Cc2cccs2)cc1` (centres undefined) here?
**A.** 0.378%

**Q.** With `CCC(C(=O)Nc1cccc(Cl)c1C)n1nc(-c2ccc(C)cc2)ccc1=O` (centres undefined) as the compound, how does the activation read?
**A.** 3.09%

**Q.** How did the activation turn out when `CC(C)(C)c1ccc(C(=O)C[N+]2(C)CCCc3ccccc32)cc1` (centres undefined) was run?
**A.** -0.62%

**Q.** For `c1ccc(Cn2nnc3c(N4CCCCC4)ncnc32)cc1`, which activation is on record?
**A.** -0.998%

**Q.** How did the activation turn out when `CC(C)(C)C1CCC(NC(=O)c2cnn3c2NC(=C2CC2)C=C3C(F)F)CC1` (centres undefined) was run?
**A.** -1.12%

**Q.** For `COc1cc2nc(N3CCCN(C)CC3)nc(NC3CC3)c2cc1OC`, which activation is on record?
**A.** -0.539%

**Q.** Which activation does the source give for `COc1cccc(C(=O)Nc2ccc(-c3cc(C(F)(F)F)nn3-c3ccccc3)cc2)c1` here?
**A.** 3.44%

**Q.** For `CCOC(=O)c1c(NC(=O)c2ccc(S(=O)(=O)N3CCCC(C)C3)cc2)sc2c1CCN(C(C)C)C2` (centres undefined), which activation is on record?
**A.** 0.257%

**Q.** For `CCC(=O)N1CCc2cc(Br)cc(S(=O)(=O)CCC(=O)NCCc3ccc(OC)c(OC)c3)c21`, which activation is on record?
**A.** -0.301%

**Q.** Which activation does the source give for `OC(CBr)C[n+]1cccc2cc(Br)ccc21` (centres undefined) here?
**A.** 1.14%

**Q.** Which activation does the source give for `Cc1cccc(-n2ncc(C(=O)N3CCC(C)CC3)c2C2CCN(C(=O)OC(C)(C)C)CC2)c1` here?
**A.** 0.455%

**Q.** With `O=S(=O)(Nc1cccc2cccnc12)c1cccc2cccnc12` as the compound, how does the activation read?
**A.** 0.864%

**Q.** Which activation does the source give for `Cc1nn(C)cc1N1C(=O)c2cccc3c(N)ccc(c23)C1=O` here?
**A.** 66.8% (active)

**Q.** How did the activation turn out when `COc1ccccc1NC(=O)CSC1=Nc2ccccc2C2=NC(CC(=O)NCc3cccs3)C(=O)N12` (centres undefined) was run?
**A.** 3.51%

**Q.** Which activation does the source give for `COc1ccc(-c2cc(C(=O)Nc3sc4c(c3C(N)=O)CCCC4)no2)cc1` here?
**A.** 0.03%

**Q.** For `COc1cccc(C(=O)c2sc3nc(-c4ccccc4)cc(C(F)(F)F)c3c2N)c1`, which activation is on record?
**A.** 98.2% (active)
